In PubChem BioAssay (NCI):
Where “and” joins values, the source holds several entries; their conditions need not be identical. Equal entries are not always repeated. This is part of a sample that, as a whole, favours compounds with a hit. Of some 83,000 tested, about 20% had one in any assay.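 Results are percent growth after 48 hours of single-concentration exposure. 100 means growth as in untreated cells, lower positive values show inhibition; negative values down to -100 show cell death.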 A number with no mark means an inactive call. Calls of active or inactive are those of the source. The calls were made as follows: active = growth percent below 10; inactive = the rest.

system: MDA-MB-468 breast; test: NCI-60 one-dose screen, 48 h (100 = growth as untreated, 0 = no growth, -100 = all killed); conditions: 10 µM unless noted

| Compound | growth |
| --- | --- |
| CNc1ncc2cc(-c3cc(NC(=O)NCCC(C)(C)C)c(F)cc3C)c(C)nc2n1 | 52.7% |
| CCCCCCC/C=N/NC(=O)c1ccc(-n2cc(-c3ccccc3)nn2)cc1 | 82.6% |
| COc1ccc(/C=C2/C(=O)N=C3N2NC(c2ccccc2)=CN3c2ccccc2)cc1 | 88.9% |
| C=C(C)[C@@H]1CC[C@]2(COC(=O)c3cccnc3)CC[C@]3(C)[C@H](CC[C@@H]4[C@@]5(C)CCCN(C(=O)c6cccnc6)C(C)(C)[C@@H]5CC[C@]43C)[C@@H]12 | 23.3% |
| Nc1cc(O)cc(O)c1 | 107% |
| CNC(=O)c1cc(-c2ccc(NC(=O)Nc3ccc(N4CCN(C)CC4)c(C(F)(F)F)c3)cc2)nc2cccnc12 | -73.8% (active) |
| COc1cc(-c2cc(-c3ccc(Nc4ccnc5cc(Cl)ccc45)cc3)nc(N3CCOCC3)n2)cc(OC)c1OC | -43.9% (active) |
| CCCOc1cc2ccccc2cc1C(=O)Nc1nc(N)c2c(ccc3nccc32)[nH]1 | -64.7% (active) |
| O=S(=O)(c1ccccc1)N1CCCc2ccccc21 | 104% |
| COc1ccc(NC(=O)CCCCCCNC(=O)C(O)(O)C(F)(F)F)cc1 | 31.8% |
| COc1ccc(-c2cc(-c3cccnc3)nc3sc(C(=O)Nc4ccccc4)c(N)c23)cc1OC | 80.8% |
| Cc1ccc(-c2nc3nc(-c4ccccc4)nc(N4CCN(S(=O)(=O)c5ccccc5)CC4)c3o2)cc1 | 101% |
| COC(=O)[C@@H]1CCCN1C(=O)[C@@H]1CCCN1C(=O)[C@H](Cc1ccccc1)NC(=S)Nc1cc(C(F)(F)F)cc(C(F)(F)F)c1 | 89% |
| CCOC(=O)Oc1c(OC)cc(C(=O)c2ccc(OC)c(O)c2OC)cc1OC | 19.8% |
| CCN(CC)CCCC(C)Nc1cc(-c2ccc(C(F)(F)F)cc2)c(C#N)c2nc3ccccc3n12 (stereo not given) | -23.6% (active) |
| COc1cc(NC(C)CCCNC(=O)CCC(=O)NCCCNCCCCCCCCNCCCNC(=O)CCC(=O)NCCCC(C)Nc2cc(OC)cc3cccnc23)c2ncccc2c1 (stereo not given) | 16.8% |
| Cc1cc(-c2ccccc2)nc2ccccc12 | 100% |
| O=C(O)c1cccc(S(=O)(=O)c2ccccc2)c1 | 94.7% |
| COc1cc(NCC(C)(O)CN(CC(C)C)CC(C)C)c2nc(C)ccc2c1 (stereo not given) | -11.4% (active) |
| CC(N)C(Cc1ccccc1)c1ccc(Cl)cc1 (stereo not given) | 83.1% |

| Compound | growth |
| --- | --- |
| NC(=O)OCCO | 113% |
| CN(C)C(=S)SC(=S)N(C)C | 91.4% and 95.3% |
| Clc1ccc(Nc2nnc(CNc3ccccc3)c3ccccc23)cc1 | -16.4% (active) |
| COc1cc(/C=C/C(=O)C2=C(/C=C/c3ccc(O)c(OC)c3)NC(=O)NC2c2ccc(O)c(OC)c2)ccc1O (stereo not given) | 88.7% |
| Cc1ccc(-c2cc(-c3ccc(Cl)cc3)nc(NC(=O)c3cccnc3)n2)cc1 | 106% |
| COC(c1ccccc1)C(Br)C(=O)c1ccccc1 (stereo not given) | 94.8% |
| Cc1c(O)cnc2nn(-c3ccccc3)c(=N)n12 | 108% |
| COc1ccc2nc(C)cc(Nc3ccccc3O)c2c1 | 63.5% |
| C=CCn1c(SCC(=O)Nc2cccc(C(=O)/C=C/c3ccc(Br)cc3)c2)nc2ccccc2c1=O | 99.6% |
| CCn1c(=S)[nH]c2c(=O)n(C)c(=O)n(C)c21 | 100% |
| COC(=O)c1nc(=S)[nH]c(C(=O)OC)c1C(=O)c1ccc2ccccc2c1 | 90% |
| COc1ccc(CC(C)=C(c2ccc(OCCN3CCCC3)cc2)c2ccc(OCCN3CCCC3)cc2)cc1 | -85.2% (active) |
| CCOC(=O)c1c2c(c(C)n1Cc1ccc(OC)cc1)-c1nc(N)ncc1CC2 | 107% |
| CC(C)N(C(=O)c1ccccc1)C(C)C | 86.2% |
| Fc1cc(-c2ncc(-c3cc(F)c(F)c(F)c3)c(NC3CCCCCC3)n2)cc(F)c1F | 99% |
| O=C(Nc1cccc([N+](=O)[O-])c1)c1ccc2ccccc2c1O | 52.4% |
| CNCCn1c(=O)c2cc(OC)c(OC)cc2c2ccc3cc4c(cc3c21)OCO4 | -53.9% (active) |
| COc1cccc(/C=C/C(=O)c2cc3c(N)c(C(=O)Nc4cccc5ccccc45)sc3nc2C)c1 | 17.4% |
| O=C(Nc1ccc(Cl)c(C(F)(F)F)c1)Nc1ccc2c(ccn2C(=O)c2cccc(F)c2)c1 | 9.28% (active) |
| O=C(/C=C/C=C/c1ccc2c(c1)OCO2)N/N=C\c1ccc(O)cc1O | -2.83% (active) |
